Among the data in PubChem BioAssay are z-score and composite z-score values, retold here.

The structures appear in SMILES notation. Activity calls are given as the source filed them.

Assay [1] can be described thus: optical density shifts of acrAB sulA E. coli – strain DRC41, OD650, 48 h, E. coli filamentation inducer project, primary screen (AID 1152).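 Also: E. coli MC1000 strain DRC41 lacking acrAB efflux pump and sulA.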 Conditions: higher = more signal, called active from +8 up or from −8 down.
Assay [2] is described as follows: probe aLefty1 binding on compound microarray – biochemical, small-molecule microarray, 635/667 nm fluorescence, primary screen (AID 1153).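 Also: score merges spot fluorescence with signal-to-noise ratio from the scanned slide images.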 The conditions noted are these: higher = more signal.
Assay [3] can be described thus: plasmodial surface anion channel blockers, osmotic lysis – cell-based, P. falciparum Indochina, OD700, 1 h, primary screen (AID 1154). Conditions: P. falciparum Indochina infected RBC osmotic lysis, higher = more signal, called active from +8 up or from −8 down.
Assay [4] is described as follows: plasmodial surface anion channel blockers, osmotic lysis – cell-based, P. falciparum Indochina, OD700, 2 h, primary screen (AID 1155).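 Also: lysis reports solute entry through the parasite surface anion channel PSAC.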 The conditions noted are these: P. falciparum Indochina infected erythrocytes, higher = more signal, called active from +8 up or from −8 down.
The nature of assay [5]: changes in parasitized red cell lysis, either direction – P. falciparum Indochina, OD700, 3 h, PSAC antagonist project, primary screen (AID 1156). The conditions noted are these: P. falciparum-infected erythrocytes, osmotic lysis, higher = more signal, called active from +8 up or from −8 down.
A short description of assay [6]: plasmodial surface anion channel blockers, osmotic lysis – cell-based, P. falciparum Indochina, OD700, 18 h, primary screen (AID 1157). The conditions noted are these: P. falciparum Indochina infected erythrocytes, osmotic lysis OD700, 18 h; higher = more signal, called active from +8 up or from −8 down.
The nature of assay [7]: S6 kinase pathway phospho-S6 level changes – cell-based, A549, cytoblot, luminescence, serum-stimulated, primary screen (AID 1158).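 Also: serum-stimulated A549 lung adenocarcinoma cells; signal is phosphorylated S6 detected by cytoblot immunostaining with HRP secondary.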 The conditions noted are these: 5 h, higher = more signal.
Assay [8] addresses NADPH oxidase 2 (Homo sapiens) (UniProt P04839). In words: compounds shifting NOX2 Amplex Red fluorescence – cell-based, HEK293-NOX2, PMA-stimulated, NOX inhibitor project, primary screen (AID 1159). Also: test concentration not given here. Conditions: 45 min, higher = more signal, called active from +8 up or from −8 down.
For assay [9], the target named is NADPH oxidase 4 (Homo sapiens) (UniProt Q9NPH5). The experiment in a line: compounds shifting NOX4 Amplex Red fluorescence – cell-based, HEK293-NOX4, tetracycline-induced, NOX inhibitor project, primary screen (AID 1160). Conditions: HEK293-NOX4, Amplex Red H2O2 fluorescence, 45 min; higher = more signal, called active from +8 up or from −8 down.
The target in assay [10] is NADPH oxidase 5 (Homo sapiens) (UniProt Q96PH1). The experiment in a line: compounds shifting NOX5 Amplex Red fluorescence – cell-based, HEK293-NOX5, NOX inhibitor project, primary screen (AID 1161). Conditions: HEK293-NOX5, ionomycin, 45 min, higher = more signal.
Assay [11] in a line: compound effects on lung adenocarcinoma cell viability – A549, calcein-AM fluorescence, 48 h, basal, profiling panel (AID 1162). Also: test concentration not given here. Conditions: higher = more signal.
A short description of assay [12]: compound effects on differentiated 3T3-L1 adipocyte viability – cell-based, 3T3-L1 adipocytes, calcein-AM fluorescence, 48 h, basal, profiling panel (AID 1163). Also: test concentration not given here. The conditions noted are these: 3T3-L1 adipocytes viability, higher = more signal.
Assay [13] can be described thus: compound effects on hepatocellular carcinoma cell viability – HepG2, calcein-AM fluorescence, 48 h, basal, profiling panel (AID 1164). Also: test concentration not given here. The conditions noted are these: higher = more signal.
Assay [14] can be described thus: compound effects on multiple myeloma cell viability – MM1S, calcein-AM fluorescence, 48 h, basal, profiling panel (AID 1165). Also: test concentration not given here. Conditions: higher = more signal.
The nature of assay [15]: calcein-AM signal in unstimulated myeloma cells – cell-based, calcein-AM fluorescence, 48 h, PK04 Diversity Set, profiling panel (AID 1166).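 Also: cells grown under basal conditions without added stimulus; test concentration not given here.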 The conditions noted are these: RPMI8226 myeloma viability, higher = more signal.
A short description of assay [16]: JC-1 mitochondrial signal, unstimulated HepG2 cells – cell-based, JC-1 fluorescence, 24 h, 100 nL compound, profiling panel (AID 1167). Also: test concentration not given here. The conditions noted are these: HepG2 mitochondrial potential, higher = more signal.
Assay [17] is described as follows: JC-1 mitochondrial signal, unstimulated adipocytes – cell-based, JC-1 fluorescence, 3T3-L1 adipocytes, 24 h, 100 nL compound, profiling panel (AID 1168). Also: test concentration not given here. Conditions: JC-1 mitochondrial fluorescence, higher = more signal, called active from +8 up or from −8 down.
The nature of assay [18]: JC-1 mitochondrial signal, unstimulated myeloma cells – cell-based, JC-1 fluorescence, RPMI8226, 24 h, 100 nL compound, profiling panel (AID 1169). Also: test concentration not given here. The conditions noted are these: JC-1 mitochondrial potential fluorescence, higher = more signal.
Assay [19] can be described thus: JC-1 mitochondrial signal, unstimulated MM1S myeloma – cell-based, JC-1 fluorescence, 24 h, 100 nL compound, profiling panel (AID 1170). Also: test concentration not given here. The conditions noted are these: MM1S mitochondrial potential, higher = more signal.
A short description of assay [20]: resazurin metabolic signal in A549 cells – cell-based, resazurin fluorescence, 24 h, PK04 Diversity Set, profiling panel (AID 1171). Also: test concentration not given here. Conditions: A549 viability, higher = more signal, called active from +8 up or from −8 down. (In general: The colour change of resazurin is a common sign of viable cells or microbes.)

Sequence of NADPH oxidase 5 (Homo sapiens) (Q96PH1 whole entry, looked up): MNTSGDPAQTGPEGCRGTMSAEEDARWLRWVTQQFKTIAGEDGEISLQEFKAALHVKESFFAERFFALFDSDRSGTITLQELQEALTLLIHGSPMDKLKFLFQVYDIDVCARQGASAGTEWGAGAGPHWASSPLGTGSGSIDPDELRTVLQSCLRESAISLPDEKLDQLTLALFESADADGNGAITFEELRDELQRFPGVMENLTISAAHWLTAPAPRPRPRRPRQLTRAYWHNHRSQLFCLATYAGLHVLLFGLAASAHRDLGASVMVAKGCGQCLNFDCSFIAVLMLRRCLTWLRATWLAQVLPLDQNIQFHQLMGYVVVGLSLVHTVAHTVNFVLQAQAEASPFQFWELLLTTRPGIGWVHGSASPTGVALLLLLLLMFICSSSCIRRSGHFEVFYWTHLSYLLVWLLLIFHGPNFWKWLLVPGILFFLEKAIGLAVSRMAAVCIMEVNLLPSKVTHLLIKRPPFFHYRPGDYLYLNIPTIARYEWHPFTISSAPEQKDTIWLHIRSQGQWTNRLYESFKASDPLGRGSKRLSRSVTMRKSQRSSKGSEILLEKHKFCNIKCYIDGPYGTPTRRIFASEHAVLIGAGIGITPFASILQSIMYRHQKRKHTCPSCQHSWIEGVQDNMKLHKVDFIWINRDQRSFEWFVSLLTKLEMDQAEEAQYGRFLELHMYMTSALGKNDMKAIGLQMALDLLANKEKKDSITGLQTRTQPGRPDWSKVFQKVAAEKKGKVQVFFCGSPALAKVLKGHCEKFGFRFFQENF
Sequence of NADPH oxidase 2 (Homo sapiens) (P04839 whole entry, looked up): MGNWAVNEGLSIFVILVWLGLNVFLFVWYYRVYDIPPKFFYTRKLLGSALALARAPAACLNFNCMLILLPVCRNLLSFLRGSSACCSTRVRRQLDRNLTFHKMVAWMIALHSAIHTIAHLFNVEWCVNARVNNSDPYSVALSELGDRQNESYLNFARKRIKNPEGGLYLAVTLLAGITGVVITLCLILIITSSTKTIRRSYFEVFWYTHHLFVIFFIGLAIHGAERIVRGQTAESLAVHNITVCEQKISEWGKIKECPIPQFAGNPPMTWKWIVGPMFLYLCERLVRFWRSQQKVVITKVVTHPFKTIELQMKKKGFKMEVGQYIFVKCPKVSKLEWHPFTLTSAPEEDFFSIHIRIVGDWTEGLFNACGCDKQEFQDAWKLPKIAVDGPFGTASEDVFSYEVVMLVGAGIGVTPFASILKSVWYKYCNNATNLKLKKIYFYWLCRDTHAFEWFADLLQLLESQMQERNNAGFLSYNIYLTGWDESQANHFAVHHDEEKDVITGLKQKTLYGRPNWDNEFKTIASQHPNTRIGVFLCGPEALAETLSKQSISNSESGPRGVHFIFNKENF
Sequence of NADPH oxidase 4 (Homo sapiens) (Q9NPH5 whole entry, looked up): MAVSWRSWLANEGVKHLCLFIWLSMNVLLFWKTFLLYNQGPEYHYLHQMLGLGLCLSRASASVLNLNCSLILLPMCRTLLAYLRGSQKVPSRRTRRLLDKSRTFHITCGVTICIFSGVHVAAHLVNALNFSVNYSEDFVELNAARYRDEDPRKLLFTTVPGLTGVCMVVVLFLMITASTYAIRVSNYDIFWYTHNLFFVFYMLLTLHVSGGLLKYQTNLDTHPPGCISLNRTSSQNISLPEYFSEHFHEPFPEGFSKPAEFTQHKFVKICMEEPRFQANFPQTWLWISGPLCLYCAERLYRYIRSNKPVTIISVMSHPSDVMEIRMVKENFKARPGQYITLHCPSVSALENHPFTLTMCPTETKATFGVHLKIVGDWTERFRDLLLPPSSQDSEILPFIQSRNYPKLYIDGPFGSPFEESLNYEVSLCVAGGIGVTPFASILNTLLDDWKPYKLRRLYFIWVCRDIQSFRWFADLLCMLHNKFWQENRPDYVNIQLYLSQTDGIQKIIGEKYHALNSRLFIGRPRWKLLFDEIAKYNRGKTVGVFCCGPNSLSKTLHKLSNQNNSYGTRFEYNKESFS

`C=C(/C(=C/C[C@@H](OC(=O)c1ccncc1)c1ccccc1OCCO)c1cc(C(=O)OC)ccc1OC)C(C)C`: the z-score was 0.548 (inactive) in assay [1]; 23.6 (active) in assay [3]; 7.36 (inactive) in [4]; 4.04 (inactive) in [5]; 1.44 (inactive) in [6]; 1.12 in assay [7]. The z-score in [8] is -0.295 (inactive); in assay [9], -1.04 (inactive); in [10] it was -1.63; in [11], 1.36; in assay [12], 0.38; in assay [13], 0.92. Moreover, the z-score in [14] is -3.25; in assay [15], -2.11; in [16], 2.74; in assay [17], -0.158 (inactive); in assay [18], 0.00511; in [19], -1.71. Also, the z-score in [20] is -0.108 (inactive). Also, in assay [2], the composite z-score was -0.204.

Take `CC(C)N1C(=O)[C@@]2(c3ccc([N+](=O)[O-])cc3)CC(=O)N(C3CCCCC3)[C@@H]2c2ccc(CO)cc21`: the z-score in assay [1] was 0.0586 (inactive); in assay [3], -0.716 (inactive); in assay [4] it was -0.465 (inactive); in [5] it was -0.393 (inactive); in [6], -0.334 (inactive); in [7], 0.254. Also, the z-score was -0.898 (inactive) in assay [8]; -0.363 (inactive) in assay [9]; -0.316 in assay [10]; -0.0841 in [11]; -0.0435 in [12]; -0.647 in assay [13]. In addition, the z-score in [14] was -0.331; in assay [15] it was 0.311; in assay [16], -0.0357; in assay [17], -0.14 (inactive); in [18] it was -0.0593; in [19], -0.843. In addition, in [20], the z-score was 2.09 (inactive). This compound also had a composite z-score in assay [2] of -0.672.

Take `C=CC[C@]1(C(=O)N(C)C)N=C(c2ccc(OCCCO)cc2)O[C@H]1c1ccccc1N=[N+]=[N-]`: the z-score was 0.355 (inactive) in [1]; 30.8 (active) in assay [3]; 28.4 (active) in [4]; 2.88 (inactive) in assay [5]; 7.33 (inactive) in assay [6]; -0.219 in assay [7]. Also, the z-score was -1.06 (inactive) in assay [8]; 1.52 (inactive) in assay [9]; 0.668 in [10]; -0.363 in assay [11]; -0.768 in assay [12]; -0.2 in [13]. Moreover, the z-score in assay [14] was -0.995; in [15], -1.85; in assay [16], -0.358; in assay [17], 0.0159 (inactive); in assay [18], -0.886; in assay [19], -1.23. Besides, the z-score in assay [20] was -0.302 (inactive). In [2], this compound gave a composite z-score of 0.313.

In the case of `O=C1O[C@@H](c2ccccc2)[C@@H](c2ccccc2)N2[C@@H](c3ccccc3OCCO)[C@]3(C(=O)Nc4ccc(C#CCCO)cc43)[C@@H](C(=O)N3CCN(c4ncccn4)CC3)[C@H]12`, the z-score in assay [1] was 0.255 (inactive); in assay [3], 2.58 (inactive); in [4], 1.27 (inactive); in [5], -1.09 (inactive); in assay [6], 0.418 (inactive); in assay [7] it was -0.531. Further, the z-score in [8] is 1.3 (inactive); in assay [9], -0.686 (inactive); in assay [10] it was 0.272; in [11], 0.246; in assay [12], 0.986; in assay [13], -0.477. The z-score was -0.315 in assay [14]; -3.89 in assay [15]; 0.799 in [16]; 0.778 (inactive) in assay [17]; -1.33 in [18]; 0.431 in assay [19]. Besides, in [20], the z-score is 1.13 (inactive). Moreover, the composite z-score in [2] turned out to be 0.0927.
